Experimental data published in PubChem BioAssay AID1626 (SRMLSC, 2009).
The whole screen tested about 220,000 compounds, of which about 2,000 (0.91%) were called active. Not shown: some 2% with an inconclusive outcome. Cut-off read from the data, not from the text of the source: inconclusive = inhibition above about 80% without an active follow-up result; inactive = below that; test concentration not stated here. Only a sample is shown. Entries with a potency or affinity are not part of this list.

Experiment: M. tuberculosis H37Rv growth inhibitors, H37Rv strain (AID 1626);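 note: bacteria incubated seven days before Alamar blue readout; 0% = bacteria only wells and 100% = bacteria with antibiotic wells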
Conditions: stronger effect = higher value, concentration not given here

SMILES | inhibition
Cc1ccc(-n2c(-c3ccncc3)n[nH]c2=S)cc1 | -9.92% (inactive)
Cc1cc2oc(C(=O)N(Cc3cccs3)C3CCS(=O)(=O)C3)cc(=O)c2cc1Cl (configuration not stated) | 0.6% (inactive)
O=C(NCCc1ccccc1)C1CCN(Cc2ccccc2F)CC1 | 0.69% (inactive)
CCCSc1nnc(Cn2c(=O)sc3ccccc32)n1C | 3.51% (inactive)
CCOC(=O)c1c(NC(=O)C2COc3ccccc3O2)sc(C(C)=O)c1C (configuration not stated) | -3.37% (inactive)
CC1(C)Cc2c(sc(NC(=O)COc3ccccc3)c2C#N)C(C)(C)N1 | -3.34% (inactive)
CCOC(=O)c1c(NC(=O)C2COc3ccccc3O2)sc(C)c1C (configuration not stated) | -3.73% (inactive)
Cc1ccc(OCC(=O)Nc2sc3c(c2C#N)CC(C)(C)NC3(C)C)cc1 | 10.1% (inactive)
CCOC(=O)c1cc2occc2n1CCCN1C(=O)c2ccccc2C1=O | -1.25% (inactive)
CCc1cc2ccc(OC)cc2nc1SCC(=O)NNC(C)=O | 2.9% (inactive)
CC(=O)N(NC(N)=O)C(C)CC(=O)C1C(C)C=CCC1(C)C (configuration not stated) | -4.41% (inactive)
CC(c1nnnn1C(C)(C)C)N(Cc1cccnc1)Cc1ccccc1Cl (configuration not stated) | 11.3% (inactive)
O=C(Cc1cc(=O)[nH][nH]1)N/N=C/c1ccccc1Cl | 0.78% (inactive)
O=C(COc1ccccc1[N+](=O)[O-])N/N=C/c1ccc(O)c([N+](=O)[O-])c1 | -1.06% (inactive)
O=[N+]([O-])c1ccc(/C=N/N/C(=N/c2ccccn2)c2ccccn2)cc1 | 6.35% (inactive)
C=CCNC(=S)NNC(=O)c1ccc(=O)n(Cc2ccc(Cl)cc2Cl)c1 | 2.51% (inactive)
COC(=O)/C(=C1/Oc2ccc(C)cc2S1)C(F)(F)F | 1.01% (inactive)
COC(=O)/C(=C1/Oc2ccc(C(C)(C)C)cc2S1)C(F)(F)F | -3.79% (inactive)
CCCCCn1c(=O)[nH]c2cc(C(=O)NCCN(CC)CC)ccc2c1=O | 2.41% (inactive)
Cc1cc2cc(C)c(SCC(=O)NCc3ccco3)nc2cc1C | 2.4% (inactive)
COC(=O)CCCC[C@H]1SC[C@H]2NC(=O)N[C@]21O | -9.41% (inactive)
COc1ccc(Cl)cc1C(=O)Nc1ccc(NC(=O)C(C)C)cc1 | 6.21% (inactive)
Cc1ccc(S(=O)(=O)n2c([N+](=O)[O-])cnc2C)c(C)c1C | 2.51% (inactive)

SMILES | inhibition
Cc1nn(-c2ccccc2)c2sc(C(=O)O)cc12 | -2.71% (inactive)
CC(=O)c1sc(NC(=O)c2cc3c(C)nn(-c4ccccc4)c3s2)nc1C | -3.28% (inactive)
Cc1ccc(Nc2nc(COC(=O)COc3ccc(C=O)cc3)cs2)cc1 | -1.49% (inactive)
C/C=C/c1ccc(OCC(=O)OCC)c(OC)c1 | 78.2% (inactive)
Cc1occc1-c1n[nH]c(=S)n1C | -11.2% (inactive)
NC(=O)C1CCN(C(=O)C2c3ccccc3C(=O)N3CCc4ccccc4C23)CC1 (configuration not stated) | 1.51% (inactive)
Cn1nc(-c2ccc(Cl)cc2)c2cc(C(=O)N3CCN(c4ccccc4)CC3)sc21 | 7.8% (inactive)
COc1cccc(-c2nn(C)c3sc(C(=O)N4CCN(c5ccccn5)CC4)cc23)c1 | 60% (inactive)
COc1ccccc1N1CCN(c2ncc(C(=O)N3CCN(c4cccc(Cl)c4)CC3)c3ccccc23)CC1 | 95% (inactive)
CC(C)NC(=O)c1cnc(N2CCN(c3ccccn3)CC2)c2ccccc12 | 6.14% (inactive)
O=C(c1cnc(N2CCN(c3ncccn3)CC2)c2ccccc12)N1CCN(c2ccccn2)CC1 | 1.07% (inactive)
O=C(Nc1ccc(C(F)(F)F)cc1)c1cnc(N2CCN(c3ccccn3)CC2)c2ccccc12 | 65.3% (inactive)
O=C(NN1C(=O)C2C3C=CC(O3)C2C1=O)c1cccc(Br)c1 (configuration not stated) | 5.77% (inactive)
Cc1c(C(=O)NCC2CCCO2)cccc1[N+](=O)[O-] (configuration not stated) | 2.82% (inactive)
O=C(NCc1cccc(C(F)(F)F)c1)C1CCN(c2ncccn2)CC1 | -1.47% (inactive)
O=C(O)CCc1nc2ccccc2n(CCc2ccccc2)c1=O | -8.81% (inactive)
O=C(C1CC(c2ccc(F)cc2)=NO1)N1CCc2ccccc2C1 (configuration not stated) | -0.85% (inactive)
O=C(c1cccc(F)c1)N1CCN(C(=O)c2nn3cccnc3c2Cl)CC1 | 0.18% (inactive)
O=C(c1ccc(F)cc1)C1CCN(C(=O)c2ccncc2)CC1 | -7.5% (inactive)
O=C(/C=N/O)Nc1ccc2sc3ccccc3c2c1 | 50.4% (inactive)
N#Cc1c2n(c3c(=O)n(CC(=O)c4ccc(Br)cc4)cnc13)CCCC2 | 1.64% (inactive)
CC(C)CCN1CCN(Cc2nc(-c3ccccc3)cs2)CC1CCO (configuration not stated) | 4.13% (inactive)
Cn1cnc([N+](=O)[O-])c1Sc1ncnc2nc[nH]c12 | 7.31% (inactive)

SMILES | inhibition
O=C(CSc1ncnc2nc[nH]c12)c1ccc([N+](=O)[O-])cc1 | -0.96% (inactive)
COc1cc(/C=N/NC(=O)c2cncc(Br)c2)ccc1OC(=O)c1ccc2c(c1)OCO2 | -4.21% (inactive)
COc1cccc(CC2(CO)CCCN(Cc3ccc(C)s3)C2)c1 (configuration not stated) | 4% (inactive)
OCC1(CCOc2ccccc2)CCN(CC2=Cc3cc(Cl)ccc3OC2)CC1 | 6.89% (inactive)
COc1cccc(CC2(CO)CCCN(Cc3cc4ccccc4[nH]3)C2)c1 (configuration not stated) | 9.65% (inactive)
COc1ccc2[nH]c(CN3CCC(CO)(CCOc4ccccc4)CC3)c(C)c2c1 | -2.25% (inactive)
COc1cc(OC)cc(C(=O)NCC(=O)OCC(=O)N2c3ccccc3NC(=O)C2(C)C)c1 | -1.81% (inactive)
COc1ccc(CN2CCN(CCCc3ccccc3)CC2)c(OC)c1 | 1.06% (inactive)
COc1cccc(C2C(C(=O)c3cc4cccc(OC)c4o3)=C(O)C(=O)N2c2cc(C)on2)c1OC (configuration not stated) | -9.58% (inactive)
COc1cc2c(cc1OC)C(C)N(C(=O)c1cc3ccccc3o1)CC2 (configuration not stated) | 3.79% (inactive)
Cc1cc(=O)oc2cc(OCC(=O)Nc3ccc(S(=O)(=O)N(C)C)cc3)ccc12 | -9.04% (inactive)
O=C(Nc1ccc(F)cc1)N1CCN(c2nc3ccccc3s2)CC1 | 6.46% (inactive)
O=C(Nc1ccccc1)N1CCN(c2nc3ccccc3s2)CC1 | -10% (inactive)
CC(=O)Cc1nsc(NC(=O)c2ccc(-c3ccc(Cl)cc3Cl)o2)n1 | -7.01% (inactive)
Cc1ccc(OCC(=O)N(Cc2cccs2)C2CCS(=O)(=O)C2)cc1C (configuration not stated) | 1.52% (inactive)
CC(C)C1OC(c2cccc(NC(=O)c3cccs3)c2)OCC1(C)C (configuration not stated) | 3.13% (inactive)
CCCCOc1ccc(CSCCN=C(N)N)cc1 | 10.7% (inactive)
Nc1c(C(=O)NCCN2CCOCC2)c2nc3ccccc3nc2n1CCc1ccccc1 | 34.9% (inactive)
Nc1c(C(=O)NCc2ccc(F)cc2)c2nc3ccccc3nc2n1CCCN1CCOCC1 | 14.5% (inactive)
COc1ccc(CNC(=O)c2c(N)n(CCCN3CCOCC3)c3nc4ccccc4nc23)cc1 | 16.6% (inactive)
CCCCCn1c(N)c(C(=O)NCCN2CCOCC2)c2nc3ccccc3nc21 | 27.3% (inactive)
Nc1c(C(=O)NCCN2CCOCC2)c2nc3ccccc3nc2n1Cc1ccccc1 | 13.8% (inactive)
COc1ccc(CCNC(=O)c2c(N)n(CCN3CCOCC3)c3nc4ccccc4nc23)cc1OC | 20.2% (inactive)

SMILES | inhibition
CS(=O)(=O)c1ccc(C(=O)OCC(=O)NC23CC4CC(CC(C4)C2)C3)cc1[N+](=O)[O-] | 6.01% (inactive)
Cc1c(N=C2SCC(=O)N2/N=C\c2ccc(Br)cc2)c(=O)n(-c2ccccc2)n1C | 2.9% (inactive)
Cn1c(N)c(C(=O)COC(=O)CCCc2nc3ccccc3s2)c(=O)n(C)c1=O | 3.44% (inactive)
COc1cc(C(=O)NCCc2ccc(S(=O)(=O)N3CCCC3)cc2)cc(OC)c1OC | -6.26% (inactive)
CCCC1(C(=O)OCC)NC(c2ccc(O)cc2)C2C(=O)N(c3ccc4c(c3)OCCO4)C(=O)C21 (configuration not stated) | 11.1% (inactive)
COc1cccc(NC(=O)NC2CCCc3ccccc32)c1 (configuration not stated) | 0.07% (inactive)
O=C(O)CSc1c2c(nc3cc(C(=O)NCCN4CCOCC4)ccc13)CCC2 | -7.4% (inactive)
O=C(NCCCN1CCOCC1)c1ccc(CS(=O)(=O)Cc2ccc(Cl)cc2)o1 | 2.9% (inactive)
Cc1ccc(Nc2c([N+](=O)[O-])c(=O)oc3ccccc23)cc1C | 60.5% (inactive)
O=c1oc2ccccc2c(Nc2ccccc2)c1[N+](=O)[O-] | -3.06% (inactive)
CN1C(=O)NC(=O)/C(=C\C=C\c2ccccc2[N+](=O)[O-])C1=O | 3.14% (inactive)
N#C/C(=C/c1ccc(Br)s1)C(=O)NCCc1c[nH]c2ccccc12 | -14% (inactive)
N#C/C(=C\c1ccc(N2CCOCC2)o1)C(=O)NCCc1ccccc1 | 1.46% (inactive)
O=C(Nc1ccccc1)N(Cc1ccccc1)Cc1ccccc1 | 9.83% (inactive)
C=CCNC(=O)Nc1cc(Cl)ccc1OC | -2.63% (inactive)
Cc1cc(C(=O)COc2ccc3ccc(=O)oc3c2)c(C)n1C | -5.12% (inactive)
CC(=O)c1cccc(OCC(=O)c2cc(C)n(-c3cc(C)on3)c2C)c1 | 17.2% (inactive)
Cc1ccc2occ(C3N[C@H](C(=O)O)CS3)c(=O)c2c1 (some centres not stated) | -2.55% (inactive)
COc1ccc(NS(=O)(=O)c2ccc3nc(COc4ccc(C#N)cc4)[nH]c3c2)cc1 | 12.1% (inactive)
COc1ccc(NS(=O)(=O)c2ccc3nc(COc4ccc5ccccc5c4)[nH]c3c2)cc1 | 15.1% (inactive)
CC(=O)c1c(C)nn(CC(O)Cn2c3c(c4cc(C)ccc42)CCCC3=O)c1C (configuration not stated) | 7.8% (inactive)
COc1cccc(-n2nnc3c(=O)n(CC(=O)N4CCC(Cc5ccccc5)CC4)cnc32)c1 | 2.62% (inactive)
COc1ccc(-n2nnc3c(=O)n(CC(=O)N4CCC(Cc5ccccc5)CC4)cnc32)cc1 | -2.81% (inactive)
